Hits are enriched below; roughly 27% of the tested compounds scored in any of these assays.
CYP2C19 inh – blocks human cytochrome P450 2C19. P33261. CYP2C19 Supersomes, luciferin-H EGE luminescence, 30 min. inhibition, % at 5 µM. 96,000 compounds, 21% hits;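 active = CYP2C19 inhibition above a set limit at 5 µM in the primary screen, cut at about 50% in these data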
Target sequence (P33261 whole entry, looked up): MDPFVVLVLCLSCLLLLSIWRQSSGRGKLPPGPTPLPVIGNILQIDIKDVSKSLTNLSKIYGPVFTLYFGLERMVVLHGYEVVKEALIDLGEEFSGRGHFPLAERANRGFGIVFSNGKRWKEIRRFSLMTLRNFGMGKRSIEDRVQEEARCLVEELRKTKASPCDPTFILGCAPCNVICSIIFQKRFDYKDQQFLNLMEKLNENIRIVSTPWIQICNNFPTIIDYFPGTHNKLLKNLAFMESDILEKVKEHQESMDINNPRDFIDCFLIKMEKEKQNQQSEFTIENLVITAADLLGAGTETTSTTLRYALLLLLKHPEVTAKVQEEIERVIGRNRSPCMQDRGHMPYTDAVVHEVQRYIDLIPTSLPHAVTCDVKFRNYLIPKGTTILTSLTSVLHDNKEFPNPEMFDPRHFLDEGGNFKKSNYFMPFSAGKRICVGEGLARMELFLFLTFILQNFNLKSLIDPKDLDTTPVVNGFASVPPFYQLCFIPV
CYP2C9 inh – inhibitors of human CYP2C9. CYP2C9 Supersomes, luciferin-H conversion, luminescence. inhibition, % at 5 µM. 96,000 compounds, 20% hits. AID 777;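 active = blocking of liver enzyme CYP2C9 beyond about 50% at 5 µM, limit read from the data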
CYP2C19 act – cytochrome P450 2C19 (human) activation | P33261 | recombinant CYP2C19, luciferin-H EGE luminescence; active compounds read high; 0 = fully inhibited enzyme, 1 = untreated enzyme | activation factor at 5 µM | 96,000 tested, under 10 active;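 active = activation factor of at least 2 at 5 µM in the primary screen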
CYP2C9 activ – CYP2C9 (human) activation; P11712; 96,000 compounds, 1.4% hits; AID 1024; recombinant CYP2C9, luciferin-H conversion, luminescence; active compounds read high; factor 1 = untreated enzyme, 0 = blocked; activation factor at 5 µM;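 active = activation factor of 2 or more for CYP2C9 at a 5 µM dose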
EphB4 ephrin blk – blocks human EphB4 binding to ephrin-B2; AID 720; inhibition, % at 7 µM; 97,000 compounds, 0.15% hits; EphB4 LBD / TNYL-RAW-Alexa532 peptide, fluorescence polarization; P54760;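 active = inhibition above the screen-wide mean inhibition plus 3 SD, cut at about 15% in these data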
Hits are given with their value; i = inactive; nt = no result given.

SMILES	CYP2C19 inh	CYP2C9 inh	CYP2C19 act	CYP2C9 activ	EphB4 ephrin blk
COC(=O)c1ccc(C(=O)OC)c(NC(=O)N2c3ccccc3Sc3ccccc32)c1	i	50.6	i	i	i
CCCN1CCN(C(=O)c2cn(CC(C)C)c(=O)c3cc(OC)c(OC)cc23)CC1	i	i	i	i	i
NC(=O)c1c(NC(=O)c2cc3ccccc3o2)sc2c1CCC2	i	i	i	i	i
CCOC(=O)C1C(=O)OC2(CCOC(C)(C)C2)C1C(=O)OCC (stereo not drawn)	i	i	i	i	i
CCOc1ccccc1NC(=O)COn1nnc2ccccc21	91.6	i	i	2.2	i
CCCCNC(=O)C1COc2ccccc2O1 (stereo not drawn)	56.3	i	i	i	i
CCOc1ccc(NC(=O)C2CCN(S(=O)(=O)c3cccnc3)CC2)cc1	i	i	i	i	i
Cc1ccc(NC(=O)c2ccc(S(=O)(=O)N3CCOCC3)cc2)nc1	i	i	i	i	i
O=C1N/C(=C/c2ccc(N3CCOCC3)cc2)C(=O)N1Cc1ccc(F)cc1	i	i	i	i	i
C=CCSC1=C(C#N)C(c2ccccc2Cl)CC(=O)N1 (stereo not drawn)	73.0	i	i	i	i
COc1cccc(CN(Cc2ccco2)S(=O)(=O)c2ccc(S(=O)(=O)NCc3ccccc3)cc2)c1OC	nt	nt	nt	nt	i
CN(C)C(=O)NC(Nc1ccc(Cl)cc1Cl)C(Cl)(Cl)Cl (stereo not drawn)	87	65	i	i	i
O=C1c2ccccc2C(=O)N1CCn1c(=O)oc2ccccc21	i	i	i	i	i
CC(C)Cc1nnc(NS(=O)(=O)Cc2ccccc2)s1	i	63	i	i	i
CC(C)CCNC(=O)C(c1ccco1)N(Cc1ccccc1)C(=O)c1snc(C(N)=O)c1N (stereo not drawn)	i	i	i	i	nt
Cc1cc2c(ncn2Cc2ccccc2)c(NS(C)(=O)=O)c1C	54.1	i	i	i	i
Cc1ccc2c(c1)N(C(=O)NC1CCCCC1)C(C)(C)CC2C (stereo not drawn)	72	i	i	i	i
O=C(COc1ccc(CO)cc1)Nc1ccc(F)cc1	52	i	i	i	i
Cc1nnc(Sc2nc3c(c(=O)[nH]c(=O)n3C)n2CCCc2ccccc2)s1	i	60	i	i	i
Cc1nc(SCC(=O)NCCc2ccccc2)n[nH]1	i	i	i	i	i
CCN(CC)S(=O)(=O)c1cccc(S(=O)(=O)c2cccc(S(=O)(=O)N(CC)CC)c2)c1	91.3	70.5	i	i	i
COc1ccc(Cn2cc(F)c(=O)n(CCC(C)C)c2=O)cc1[N+](=O)[O-]	i	i	i	i	i
O=C(OCCOCCN=C1NS(=O)(=O)c2ccccc21)C1CC(=O)N(c2ccccc2)C1 (stereo not drawn)	i	i	i	i	i
COc1cccc(-c2nnc3sc(-c4ccccn4)nn23)c1	63	i	i	i	i
COc1cccc(C(=O)Nc2ccc3c(c2)C(=O)N(CCC(=O)O)C3=O)c1	i	i	i	i	i
SMILES	CYP2C19 inh	CYP2C9 inh	CYP2C19 act	CYP2C9 activ	EphB4 ephrin blk
Clc1ccc(-c2nnsc2SCc2ccccc2)cc1	i	i	i	i	i
CCOc1ccc(N(CC(=O)NCC(C)C)S(C)(=O)=O)cc1	60	i	i	i	nt
Cc1csc(NC(=O)CSc2nc(C)cs2)n1	58	i	i	i	i
Nc1c(C(=O)NC2CCCC2)c2nc3ccccc3nc2n1N	i	i	i	i	i
CCC(=O)Oc1c(S(=O)(=O)c2ccc(C)cc2)c(C)nn1C(C)(C)C	69	52	i	i	i
COC(=O)C(C(=O)OC)N1C(=O)CCC1=O	i	i	i	i	i
Cn1c(=O)c2c(nc(CN3CCC(Cc4ccccc4)CC3)n2CCN2CCOCC2)n(C)c1=O	i	i	i	i	nt
O=C(C1CC(c2ccccc2O)=NO1)N1CCCCC1 (stereo not drawn)	70	i	i	i	i
COc1ccc(Br)cc1S(=O)(=O)N1CC(C)OC(C)C1 (stereo not drawn)	nt	nt	nt	nt	i
CCC(NS(=O)(=O)c1ccc(OC)cc1)C(=O)NCCC1=CCCCC1 (stereo not drawn)	i	i	i	i	i
Cc1ccc(N(CC(=O)Nc2cccc(C)c2)S(=O)(=O)c2cccc3nonc23)cc1	55	89	i	i	i
O=C(CSc1ccc2nnc(-c3cccc(F)c3)n2n1)NCc1ccco1	i	i	i	i	i
COc1ccc(F)cc1S(=O)(=O)NC1CCCCCC1	i	i	i	i	i
CNC(=O)COC(=O)c1[nH]c(C)c(C(C)=O)c1C	i	i	i	i	i
Fc1cc2nc(-c3ccncc3)[nH]c2cc1F	64.2	i	i	i	i
N#Cc1c(NCc2ccccc2)ccnc1NCc1cccnc1	98.6	56.3	i	i	i
O=C(O)COc1ccccc1C1C2C(=O)N(c3ccccc3)C(=O)C2ON1c1ccccc1 (stereo not drawn)	i	i	i	i	nt
C(=N\c1ncnc2sccc12)/NOCc1ccccc1	84	56	i	i	i
O=C(CCCC(=O)OCC(F)(F)C(F)F)Nc1nccs1	51	60	i	i	i
CCN(CC)S(=O)(=O)c1ccc(OC(C)C)nc1	79	i	i	i	i
O=C(NC(=S)Nc1ccc(N2CCOCC2)c(Cl)c1)C(c1ccccc1)c1ccccc1	i	76	i	i	i
CCn1c(COc2ccccc2)nnc1SCC(=O)CC(=O)Nc1ccccc1OC	i	i	i	2.1	i
Cn1c(=O)[nH]c(=O)c2c1nc(SCCN1CCOCC1)n2CCCc1ccccc1	i	67	i	i	i
Cn1c(NC(=O)c2ccc(Cl)cc2)c(-c2ccccn2)c(=O)c2ccccc21	i	i	i	i	i
CCCOC(=O)CCn1c(=S)oc2ccccc21	90	i	i	i	i
SMILES	CYP2C19 inh	CYP2C9 inh	CYP2C19 act	CYP2C9 activ	EphB4 ephrin blk
C=CCN(C(=O)CN1CCOCC1)c1nc(C)c(-c2ccccc2)s1	69.5	i	i	i	nt
O=C1c2ccccc2NC2(CCCCC2)N1c1ccc(O)cc1	i	56	i	i	i
CCOc1ccc(S(=O)(=O)NCc2cccs2)cc1	i	i	i	i	i
O=C(O)CCNC(=O)c1ccc(Br)o1	i	i	i	i	nt
Cc1ccc(-n2cnc3cc(NCc4cccs4)ccc32)cc1	90	93	i	i	i
O=C(CN1CCCCC1)N1CCCc2c1c(=O)oc1ccc(OCc3ccccc3)cc21	nt	nt	nt	nt	i
CCc1ccc(NC2=NCC(=O)N2c2ccc3c(c2)OCCO3)cc1	nt	nt	nt	nt	i
N#CCCN1CCN(C(=S)c2ccc(-c3cccc(Cl)c3)o2)CC1	93	i	i	i	i
CCOC(=O)C1CCCN(C(=O)c2cccs2)C1 (stereo not drawn)	i	i	i	i	i
O=C1CC(c2ccc(F)cc2)Cc2nc(N3CCN(c4ccccc4)CC3)ncc21 (stereo not drawn)	i	i	i	i	i
Cc1ccc(CNC(=O)CCn2nc(-c3ccc(Cl)cc3)ccc2=O)cc1	i	i	i	i	i
